Screens (PubChem BioAssay)
Pf Dd2 growth: blocks in vitro growth of P. falciparum Dd2; P. falciparum Dd2 growth, SYBR Green, 72 h; Potency, µM (titrated, usually from 28.9 µM), actives largely listed as inhibitors; 4.3% of 120,000 active; active means well fitted inhibition curve with a large enough effect; further: nearly all actives have a fitted effect of over 65% in size
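Infected erythrocytes (Dd2, 0.3% parasitemia, 2.5% hematocrit final) are added to compound in RPMI-1640/Albumax II medium, grown 72 h at 37C in low oxygen, then lysed with saponin/Triton-X containing SYBR Green and read by fluorescence.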
Each line names hits and unclear results; the compound was inactive in the other large screens. Shown is part of a subset that was picked to be rich in hits.

Cn1cccc1C(=O)NC1CCCN(c2cc(-c3ccc(Cl)cc3)[nH]n2)C1 (configuration not stated)	none
O=C(CN1CCCC1=O)NCc1ccccc1C(F)(F)F	none
O=C(Cn1c(=O)n(CC2CCC(C(=O)NCCc3ccccc3)CC2)c(=O)c2ccccc21)Nc1cccc(F)c1 (configuration not stated)	none
O=C1NCCCCCCN(C(=O)Cc2cccc(F)c2)[C@H]2CCC[C@@H]12	none
COc1ccccc1N1CCN(CCCNC(=O)c2cnn(-c3ccc(C)c(C)c3)c2C2CCN(C(=O)OC(C)(C)C)CC2)CC1	Pf Dd2 growth 5.6µM
CC(=O)Nc1ccc(CN[C@@H]2CO[C@H](CNS(C)(=O)=O)[C@H]2O)cc1	none
CN1CCCC2(C1)CN(C)c1ccc(C(=O)NCc3cccs3)cc12 (configuration not stated)	none
Cc1ccc(-n2c3c(c(=O)[nH]c2=O)C(NS(=O)(=O)c2ccc(Cl)cc2)(C(F)(F)F)C(=O)N3)cc1 (configuration not stated)	Pf Dd2 growth 8.9µM
Cc1cc(C(=O)N2C[C@@H](COCC3CC3)[C@H](c3ccccn3)C2)ccn1	none
COc1ccc(CNC(=O)[C@@H]2CCC[C@@H](NCc3cccc(Cl)c3)CN(C)C(=O)C2)cc1	none
O=C(c1ccc(Cl)cc1)N1CCc2c(n(Cc3cccnc3)n(-c3ccccc3)c2=O)C1	none
N#Cc1ccc(S(=O)(=O)N2C[C@@H](Oc3cccnc3)C[C@H]2C(N)=O)cc1	none
Cc1ccc(Cl)cc1-n1ncc2c(NCCc3ccccc3)ncnc21	none
COCCn1ncc(N2CCC(C(=O)N3CCN(C(C)C)CC3)C2)cc1=O (configuration not stated)	none
COc1ccc(Nc2cc(C(=O)NC3CCC(C)CC3)c3ccccc3n2)cc1OC (configuration not stated)	none
O=C(Cc1c(F)cccc1Cl)N1CCc2n[nH]c(=O)n2CC1	none
COc1ccccc1C(=O)N1CCCN(Cc2ccc3c(c2)OCO3)c2ccccc21	none
COc1cccc(-c2nc3c(c(SCC(=O)Nc4cccc(C)c4C)n2)Cc2c(CO)cnc(C)c2O3)c1	none
Cc1ccc(S(=O)(=O)c2nc(S(=O)(=O)c3ccc(C)cc3)c(NCCCOC(C)C)s2)cc1	Pf Dd2 growth 2.2µM
O=C(N[C@H](c1ccccn1)C1CC(O)C1)c1cccc(Cn2cccn2)c1 (some centres not stated)	none
COc1ccc(-n2nc(C3CCCN(C(=O)c4ccccc4)C3)[nH]c2=O)cc1 (configuration not stated)	Pf Dd2 growth 11.2µM
O=C1CCC(C(=O)N2C[C@@H](COCC3CC3)[C@H](c3ccccn3)C2)=NN1	none
COc1cccc(-c2noc(-c3ccc(-c4cn[nH]c4)nc3)n2)c1OC	none
COc1ccc(N2CCN(C(=O)CN3CC4CC(C3)[C@H]3CCCC(=O)N3C4)CC2)cc1 (some centres not stated)	none
Cc1ccc(CCNc2ncnc3onc(-c4ccc(F)cc4)c23)cc1	none
CN1CCC(C(=O)NCc2c[nH]c3ncccc23)CC1	none
COc1ccc(NC(=O)CSC2=Nc3ccccc3C3=NC(CCC(=O)NCc4ccc(F)cc4)C(=O)N23)cc1Cl (configuration not stated)	Pf Dd2 growth 11.2µM
O=C(CCCc1ccccc1)NCc1nnc2c(-c3nc(C4CC4)no3)cccn12	none
Cc1ncc2c(c1CNC(=O)c1cc(F)cc(Cl)c1)CCNC2	none
Cc1cnc(CCNC(=O)Nc2ccc3c(c2)OCCO3)n1C1CCC1	Pf Dd2 growth 5µM
Cc1ccccc1-c1cnc2[nH]cc(CC(=O)Nc3ccccc3)c2c1	none
Cc1ccccc1C(=O)N1CCC(C(=O)Nc2ccc(F)cc2F)CC1	none
Cc1ncsc1CN1CCCN(S(=O)(=O)c2ccccc2)CCC(=O)NCC1	none
CN(Cc1ccon1)C(=O)c1ccc2c(c1)[nH]c(=O)n2C1CCC(O)CC1 (configuration not stated)	none
CCCN(CC1CCOC1)S(=O)(=O)c1ccc2c(c1)OCCO2 (configuration not stated)	none
O=C(C1CCCC1)N1CC2(CCN(CC3CC3)C2)Cc2ccccc21 (configuration not stated)	Pf Dd2 growth 8.91µM
COCCN(CCOC)c1ncnc2c1c(-c1ccccc1)cn2-c1ccc(C)c(Cl)c1	Pf Dd2 growth 11µM
Fc1ccc2nc([C@H]3CCN(Cc4ncc[nH]4)C3)[nH]c2c1	none
O=C(O)CSc1c2c(nc3cc(C(=O)Nc4ccc(F)c(Cl)c4)ccc13)CCC2	none
COCc1nnc2n1CCC(NC(=O)CCCc1nc3ccccc3s1)CC2 (configuration not stated)	none
CCOc1ccc(C2c3c(-c4ccccc4O)n[nH]c3C(=O)N2Cc2cccnc2)cc1OC (configuration not stated)	none
O=C(CCCc1ccccc1)N1CCN(c2cc(-c3ccccc3)[nH]n2)CC1	none
CCOC(=O)c1c(NC(=O)c2ccc(C)cc2)sc2c1CCCCC2	none
CN(C)C(=O)c1ccnc(-c2nnc3ccc(NCCN4CCOCC4)nn23)c1	none
